Measured values from PubChem BioAssay AID1159580 (chemical genetic matrix, 2015).
“And” between values parts separate entries of the source, which are not always exact repeats. Identical values can stand only once. The whole screen tested about 5,500 compounds, of which about 2,000 (36%) were called active. Not shown: some 18% with an inconclusive outcome. No stated cut-off is given here; in the data, active means normalized growth mostly below about 0.91 (no sharp cut-off); inconclusive means no clear call, values can overlap the other calls; inactive means mostly above about 0.92. Some of the results follow.

Assay: chemical genetic growth profiling, strain panel (AID 1159580);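 further: tested at 20 µM; growth read once vehicle control cultures reached saturation at 30 °C; 1 = growth at the plate median or of vehicle wells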
Conditions: growth OD

Measured: normalized growth

CC(=O)O[C@@H]1CC[C@@]2(C)C(C[C@@H](OC(C)=O)[C@@]3(C)C4=CC(=O)O[C@@H](c5ccoc5)[C@]4(C)CCC23)C1(C)C (stereo partly drawn)
inactive: S. cerevisiae deletion strains, locus YBR021W, strain FUR4, stronger effect = lower value 1.01 | S. cerevisiae deletion strains, locus YBR229C, strain ROT2, stronger effect = lower value 1.01 | S. cerevisiae deletion strains, locus YCL029C, strain bik1, stronger effect = lower value 0.99 | S. cerevisiae deletion strains, locus YDL035C, strain GPR1, stronger effect = lower value 1.03 | S. cerevisiae deletion strains, locus YDL074C, strain BRE1, stronger effect = lower value 1 | S. cerevisiae deletion strains, locus YDL101C, strain DUN1, stronger effect = lower value 1.01 | S. cerevisiae deletion strains, locus YDL134C, strain PPH21, stronger effect = lower value 1.01 | S. cerevisiae deletion strains, locus YDL185W, strain tfp1, stronger effect = lower value 0.996 | S. cerevisiae deletion strains, locus YDL192W, strain arf1, stronger effect = lower value 1 | S. cerevisiae deletion strains, locus YDR101C, strain arx1, stronger effect = lower value 1 | S. cerevisiae deletion strains, locus YDR162C, strain NBP2, stronger effect = lower value 1.02 | S. cerevisiae deletion strains, locus YDR318W, strain mcm21, stronger effect = lower value 1 | S. cerevisiae deletion strains, locus YDR388W, stronger effect = lower value 1 | S. cerevisiae deletion strains, locus YDR502C, strain sam2, stronger effect = lower value 0.983 | S. cerevisiae deletion strains, locus YEL061C, strain CIN8, stronger effect = lower value 1.02 | S. cerevisiae deletion strains, locus YER110C, stronger effect = lower value 1 | S. cerevisiae deletion strains, locus YER155C, strain BEM2, stronger effect = lower value 1.02 | S. cerevisiae deletion strains, locus YER167W, strain BCK2, stronger effect = lower value 1.02 | S. cerevisiae deletion strains, locus YGL078C, strain dbp3, stronger effect = lower value 0.994 | S. cerevisiae deletion strains, locus YGL086W, strain mad1, stronger effect = lower value 1.02 | S. cerevisiae deletion strains, locus YGL248W, strain PDE1, stronger effect = lower value 0.999 | S. cerevisiae deletion strains, locus YGR135W, strain pre9, stronger effect = lower value 0.973 | S. cerevisiae deletion strains, locus YGR252W, strain gcn5, stronger effect = lower value 0.918 | S. cerevisiae deletion strains, locus YHR030C, strain SLT2, stronger effect = lower value 0.962 | S. cerevisiae deletion strains, locus YHR079C, strain IRE1 (second series), stronger effect = lower value 1 | S. cerevisiae deletion strains, locus YHR079C, strain IRE1, stronger effect = lower value 0.998 | S. cerevisiae deletion strains, locus YHR094C, strain hxt1, stronger effect = lower value 0.998 | S. cerevisiae deletion strains, locus YHR129C, strain ARP1, stronger effect = lower value 1.02 | S. cerevisiae deletion strains, locus YHR200W, strain rpn10, stronger effect = lower value 0.976 | S. cerevisiae deletion strains, locus YIL066C, strain RNR3, stronger effect = lower value 1.03 | S. cerevisiae deletion strains, locus YIL073C, strain SPO22, stronger effect = lower value 0.996 | S. cerevisiae deletion strains, locus YIL125W, strain kgd1, stronger effect = lower value 1 | S. cerevisiae deletion strains, locus YIR030C, strain dcg1, stronger effect = lower value 1 | S. cerevisiae deletion strains, locus YJL095W, strain BCK1, stronger effect = lower value 0.986 and 0.998 | S. cerevisiae deletion strains, locus YJL134W, strain LCB3, stronger effect = lower value 1.02 | S. cerevisiae deletion strains, locus YJL168C, strain set2, stronger effect = lower value 1 | S. cerevisiae deletion strains, locus YJL187C, strain SWE1 (second series), stronger effect = lower value 1 | S. cerevisiae deletion strains, locus YJR066W, strain TOR1, stronger effect = lower value 0.918 | S. cerevisiae deletion strains, locus YKL009W, strain mrt4, stronger effect = lower value 1.05 | S. cerevisiae deletion strains, locus YKL068W, stronger effect = lower value 1 | S. cerevisiae deletion strains, locus YKL085W, strain MDH1 (second series), stronger effect = lower value 1.03 | S. cerevisiae deletion strains, locus YKL085W, strain MDH1, stronger effect = lower value 1.03 | S. cerevisiae deletion strains, locus YKL190W, strain CNB1, stronger effect = lower value 1.02 | S. cerevisiae deletion strains, locus YKR001C, strain vps1, stronger effect = lower value 0.998 | S. cerevisiae deletion strains, locus YLR039C, strain RIC1, stronger effect = lower value 1.04 | S. cerevisiae deletion strains, locus YLR058C, strain SHM2, stronger effect = lower value 1.01 | S. cerevisiae deletion strains, locus YLR102C, strain apc9, stronger effect = lower value 0.998 | S. cerevisiae deletion strains, locus YLR113W, strain HOG1, stronger effect = lower value 0.981 | S. cerevisiae deletion strains, locus YLR268W, strain sec22, stronger effect = lower value 0.99 | S. cerevisiae deletion strains, locus YLR371W, strain rom2, stronger effect = lower value 1.01 | S. cerevisiae deletion strains, locus YLR418C, strain cdc73, stronger effect = lower value 0.909 | S. cerevisiae deletion strains, locus YML016C, strain PPZ1, stronger effect = lower value 1.02 | S. cerevisiae deletion strains, locus YML032C, strain rad52, stronger effect = lower value 1 | S. cerevisiae deletion strains, locus YML124C, strain tub3, stronger effect = lower value 0.999 | S. cerevisiae deletion strains, locus YMR078C, strain ctf18, stronger effect = lower value 1.01 | S. cerevisiae deletion strains, locus YMR223W, strain ubp8, stronger effect = lower value 0.988 | S. cerevisiae deletion strains, locus YMR307W, strain GAS1, stronger effect = lower value 0.953 | S. cerevisiae deletion strains, locus YNL067W, strain RPL9B, stronger effect = lower value 1 | S. cerevisiae deletion strains, locus YNL183C, strain NPR1, stronger effect = lower value 0.931 | S. cerevisiae deletion strains, locus YNL233W, strain BNI4, stronger effect = lower value 0.993 | S. cerevisiae deletion strains, locus YNL250W, strain rad50, stronger effect = lower value 0.992 | S. cerevisiae deletion strains, locus YNL271C, strain bni1, stronger effect = lower value 1 | S. cerevisiae deletion strains, locus YNL298W, strain CLA4, stronger effect = lower value 0.989 | S. cerevisiae deletion strains, locus YNL307C, strain MCK1, stronger effect = lower value 0.993 | S. cerevisiae deletion strains, locus YNR052C, strain pop2, stronger effect = lower value 0.993 | S. cerevisiae deletion strains, locus YOL006C, strain TOP1, stronger effect = lower value 0.986 | S. cerevisiae deletion strains, locus YOL012C, strain htz1 0.707 | S. cerevisiae deletion strains, locus YOL147C, strain pex11, stronger effect = lower value 1 | S. cerevisiae deletion strains, locus YOR061W, strain CKA2, stronger effect = lower value 1.02 | S. cerevisiae deletion strains, locus YOR069W, strain VPS5, stronger effect = lower value 1.02 | S. cerevisiae deletion strains, locus YOR136W, strain idh2, stronger effect = lower value 0.996 | S. cerevisiae deletion strains, locus YOR144C, strain elg1, stronger effect = lower value 1.01 | S. cerevisiae deletion strains, locus YOR184W, strain ser1, stronger effect = lower value 1.01 | S. cerevisiae deletion strains, locus YOR231W, strain MKK1, stronger effect = lower value 0.999 | S. cerevisiae deletion strains, locus YOR316C, strain cot1, stronger effect = lower value 0.999 | S. cerevisiae deletion strains, locus YPL055C, strain LGE1, stronger effect = lower value 0.997 | S. cerevisiae deletion strains, locus YPL256C, strain CLN2, stronger effect = lower value 0.973 | S. cerevisiae deletion strains, locus YPR119W, strain clb2, stronger effect = lower value 1 | S. cerevisiae deletion strains, locus YPR141C, strain kar3, stronger effect = lower value 0.993 | S. cerevisiae deletion strains, locus YPR163C, strain tif3, stronger effect = lower value 0.988 | S. cerevisiae deletion strains, locus YPR167C, strain met16, stronger effect = lower value 0.995 | S. cerevisiae deletion strains, strain wtn01, stronger effect = lower value 0.986 | S. cerevisiae strains, strain wild type, stronger effect = lower value 1.02
